# Data: ChEMBL document CHEMBL1157539, “Thousands of chemical starting points for antimalarial lead identification” (Nature, 2010)
# Test system: Plasmodium falciparum
# Experiment: GSK_TCMDC: Inhibition of Plasmodium falciparum 3D7 in whole red blood cells, using parasite LDH activity as an index of growth. Test compounds present at 2uM
# Type: functional
row,SMILES,Inhibition [%]
1,O=C(O)C(F)(F)F.O=[N+]([O-])c1cccc(CNCC2CCC(CNCc3cccc([N+](=O)[O-])c3)CC2)c1 (stereo not given),100
2,COc1cc2c(=O)c(Cc3ccc(Cl)cc3)c(C)[nH]c2cc1F,85
3,CN(C)c1ccc(-c2ccc(C(=O)NC3CCN(Cc4ccc(C(C)(C)C)cc4)CC3)s2)cc1.O=C(O)C(F)(F)F,95
4,CC(C)CNC(=O)CN1C(=O)C(c2ccccc2)(c2ccccc2)N=C1N,94
5,COCCN1CCC(N(Cc2ccc(-c3ccc(OC(F)(F)F)cc3)cc2)C(=O)Cn2c(CCc3cccc(F)c3F)cc(=O)c3ccccc32)CC1.O=C(O)C(O)C(O)C(=O)O,96
6,Cc1cc(NCCC(=O)Nc2ccccc2)nc(NCCOc2ccccc2)n1.O=C(O)C(F)(F)F,100
7,COc1ccc2ncc(F)c(CCN3CC[C@H](NC(=O)c4ccc5c(n4)NC(=O)CS5)[C@H](O)C3)c2n1.Cl,88
8,CCCCN(CCCC)CCNC(=O)c1cccc(NC(=O)N2CCc3cc(SC)c(C(F)(F)F)cc32)c1,96
9,O=C(NCC(c1ccc(C(F)(F)F)cc1)N1CCCC1)c1cc(-c2ccncc2)c(-c2cccc(O)c2)o1.O=C(O)C(F)(F)F (stereo not given),95
10,Br.CC1(C)NC(N)=NC(=N)N1OCCCNC(=O)c1ccc([N+](=O)[O-])cc1,92
11,N#Cc1cccc(Nc2nccc(NCC(O)c3cccc(C(F)(F)F)c3)n2)c1 (stereo not given),99
12,CCOC(=O)c1cnc2c(OC)cc(OC)c(Cl)c2c1Nc1cccc(C)c1C,100
13,O=[N+]([O-])c1ccc(Nc2nc(N/N=C/c3cc(Cl)cc(Cl)c3O)nc(Nc3ccccc3)n2)cc1,100
14,O=C(Nc1ccccc1)NC1CCN(CCC2(c3ccc(Cl)c(Cl)c3)COCN(C(=O)c3ccccc3)C2)C1 (stereo not given),92
15,COc1ccc(Cl)cc1N1CCN(CCCNC(=O)c2ccc(-c3nc4cnccc4[nH]3)c(Br)c2)CC1,86
16,FC(F)(F)c1cccc(Nc2nc3nonc3nc2NC2C3CC4CC(C3)CC2C4)c1 (stereo not given),100
17,O=C(NCCCCN1CCC(c2c[nH]c3ccccc23)CC1)c1sc(-c2ccc(C(F)(F)F)cc2)nc1CO,94
18,CO/C(=C\C=C\c1cc2cc(Cl)c(Cl)cc2[nH]1)C(=O)NCCCN1CCCC[C@@H]1C,99

row,SMILES,Inhibition [%]
1,Cc1cc(C)n2nc(C(=O)Nc3cc(C(F)(F)F)ccc3N3CCOCC3)nc2n1,94
2,CC(C)c1ccc(CN2CCCCC(NC(=O)c3cc(-c4cccc(F)c4)cs3)C2)cc1.O=C(O)C(F)(F)F (stereo not given),94
3,Cc1nn(-c2ccnc3cc(Cl)ccc23)c(C)c1C(=O)NCc1cc(Cl)cc(Cl)c1,97
4,COc1ccccc1N1CCN(CCCCNC(=O)c2ccc(NC(=O)c3cc4ccccc4o3)cc2)CC1,84
5,Cc1ccc(C(=O)Cn2nc(-c3ccc(C)c(S(=O)(=O)N4CCCCC4)c3)ccc2=O)cc1,99
6,O=C(Nc1ccc(-c2nc3cc4ccccc4cc3[nH]2)cc1)c1cccc(Br)c1,100
7,CN(C)c1nc2cc(-n3cnc4cc(-c5ccc(Cl)cc5)sc4c3=O)ccc2n1CCCN1CCCCC1.O=C(O)C(F)(F)F,97
8,O=C(Nc1ccc(N2CCN(C(=O)/C=C/c3ccccc3)CC2)c(Cl)c1)c1ccc([N+](=O)[O-])o1,97
9,CN(c1ccc(F)cc1)S(=O)(=O)c1ccc(Cl)c(C(=O)Nc2cccc(C#N)c2)c1,95
10,O=C(C=Cc1ccc(Cl)c(Cl)c1)NCCCCCN1CCC(CCCNS(=O)(=O)c2cccc(C(F)(F)F)c2)CC1,100
11,Cc1cc(NC(=O)c2coc3cc(F)c(N4CC(C)N(C)C(C)C4)cc23)cnc1-c1ccc(C#N)cc1.Cl (stereo not given),99
12,COc1cc2nc(Nc3ccc4c(ccn4Cc4ccccc4)c3)nc(Nc3ccc4c(ccn4Cc4ccccc4)c3)c2cc1OC,89
13,Cl.O=C(CNC1=NCCN1)Nc1ccc(NC(=O)Nc2ccc(NC(=O)CNC3=NCCN3)cc2)cc1,90
14,CC(C)(C)c1ccc(CN(C[C@@H](O)CNS(=O)(=O)c2cc(Cl)cc(Cl)c2)C(C)(C)C)cc1.Cl,98
15,COc1ccc2nc(-c3cc(-c4ccc(NC(C)=O)cc4)cnc3N)[nH]c2c1,93
16,Cc1nc(N)nc(N)c1-c1ccc(Cl)cc1,96
17,O=C(c1cnn(-c2ccccc2)c1C(F)(F)F)N1CCN(c2ccnc3cc(Cl)ccc23)CC1,89
